Pf apPOL block: Pf-apPOL inhibitors, biochemical, fluorescence. AID 1794808, 2022. Recombinant Pf-apPOL, molecular beacon fluorescence, 1.5 h. hit rate 0.25% among 210,000. inhibition, % at 10 µM. Plasmodium falciparum apicoplast DNA polymerase (apPOL)
mHTT-CaM PPI inh: mutant huntingtin-calmodulin interaction inhibitors – biochemical, AlphaScreen, primary screen; AlphaScreen His-mHTT/GST-CaM binding, luminescence; inhibition, % at 15 µM; hit rate 3.6% among 190,000; P42858; AID 1671202, 2021;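 note: 0% = both proteins with DMSO and 100% = one protein alone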
Starred values were filed as active, the others as inactive; i = inactive; / = not tested or not shown. The entries come from a sample that favours hits as a whole. Cut-off read from the data, not from the text of the source: active = inhibition above about 50%; inactive = the rest.

SMILES	Pf apPOL block	mHTT-CaM PPI inh
Cc1nc(N)n(CC(=O)N2CCc3ccccc32)c(=O)c1C	0	1
Cc1ccc(/C=C2\C(=O)Nc3ccc(Br)cc32)o1	0	75*
Cc1ccc2cccc(NC(=O)C(F)(F)F)c2n1	1	28
Cc1ccc2nc(Cl)cc(C)c2c1	/	-4
COc1ccc(-c2cn3ccn(-c4ccc(C)cc4C)c(=O)c3n2)cc1OC	-3	2
COC(=O)c1cnc2nc(C)ccc2c1Nc1ccc(Br)cc1	-3	58*
COc1cc(NCc2ccccc2Cl)cc(OC)c1	3	75*
CN(C)c1ccc(-c2noc(C(=O)NC3CCCCC3)n2)cc1	-2	-7
CCN(CC)C(=O)c1cc2c(n1C)CCN(Cc1ccc(F)cc1)C2	-3	34
O=C(N=c1nc2ccccn2s1)c1ccc(F)cc1	/	-4
O=C1OCCN1C(=O)[C@H]1[C@H](c2ccc([N+](=O)[O-])cc2)C(c2ccccc2)=NN1c1ccc(Br)cc1	-6	50
CCOc1ccccc1NC(=O)c1c(NCc2ccccn2)sc2c1CCCCC2	-22	73*
Cn1nc(-c2nc(C3CC3)no2)c2c1CCN(C(=O)c1ccccc1C(F)(F)F)C2	-3	-1
CSc1ccc(C(Nc2ccccn2)c2ccc3cccnc3c2O)cc1 (configuration not stated)	2	99*
O=C1CCC[C@@H]2C[C@@]3(C[C@@H]4CCN1[C@H]24)Nc1cc([N+](=O)[O-])ccc1NC3=NC1CCCCC1	-3	51*
O=S(=O)(Nc1cccc(F)c1)c1ccc(Cl)cc1	-10	-14
COc1ccc(/C=C(\C#N)c2nc3ccc(C)cc3[nH]2)cc1O	-10	24
COc1cccc(/C=C2/C(=O)N(c3ccccc3)N=C2C)c1O	-2	73*
CCN(CC)c1ncc2c(n1)CCC(C(=O)NCc1cc(C)ccc1C)C2 (configuration not stated)	6	-2
CCC1CCCCN1S(=O)(=O)c1ccc(F)c(C(=O)Nc2cc(C)ccc2OC)c1 (configuration not stated)	38	5
CCC(C)NC(=O)c1sc2ncn(CC(=O)Nc3cccc(C(F)(F)F)c3)c(=O)c2c1C (configuration not stated)	0	99*
CCN1C(=O)C2(SCCN2C(=O)c2cccc(F)c2)c2cc(F)ccc21 (configuration not stated)	8	56*
COc1ccc(NC(NC(=O)c2cccs2)C(=O)c2ccccc2)cc1 (configuration not stated)	-1	40
CCCC1CCC2(CCCN2CCOC(=S)Nc2ccccc2)CC1 (configuration not stated)	-7	61*
Ic1ccc(Nc2ncnc3c2cnn3Cc2ccccc2)cc1	-2	-4
SMILES	Pf apPOL block	mHTT-CaM PPI inh
Cc1ccc2cc(NC(=O)c3cccs3)ccc2n1	-14	/
COc1ccc(C)cc1NC(=O)Cn1ccc2c(=O)[nH]ccc21	73*	39
N=C1S/C(=C\c2ccc(-c3cccc(C(F)(F)F)c3)o2)C(=O)N1c1nonc1N	-3	56*
O=[N+]([O-])c1cc2c(cc1C=Nc1ccc(O)cc1)OCO2	/	22
COc1ccc(NC(C)=O)cc1NC(=O)c1sc2nc(-c3ccccc3)cn2c1C	-3	52*
COC(=O)Oc1ccc2c(=O)c(Oc3ccc(C)cc3)coc2c1	16	80*
COc1ccc(C)cc1NS(=O)(=O)c1ccc2[nH]c3c(c2c1)CCCC3	-6	81*
COC(=O)c1ccc(C=C2Oc3cc(OS(=O)(=O)c4ccccc4)ccc3C2=O)cc1	-1	1
Cc1ccc(C(=O)O)cc1N=Cc1cc([N+](=O)[O-])cc([N+](=O)[O-])c1O	-4	-3
COc1ccc2nc3oc(C(=O)NCc4cc(Br)ccc4OC)cc3cc2c1	-7	1
COc1ccc(S(=O)(=O)Nc2ccccc2C)cc1OC	-4	-3
CCN(CC)c1ccc(/C=C2/C(=O)N(c3ccccc3)N=C2C)cc1	-4	65*
O=C1CCCC2=C1C(c1ccc(OCc3ccccc3F)c(Cl)c1)C1=C(CCCC1=O)N2	-4	-6
O=C(Nc1cccc(F)c1)C(=O)NC1CCCC1	-13	-4
O=C(Nc1ccc(Nc2ccccc2)cc1)c1ccccc1F	-2	33
COc1ccc(NC(=O)COc2ccc(Cl)cc2)cc1Cl	-1	-6
CC(C)(Oc1ccc(Cl)cc1)C(=O)N1CCN(C(=O)C2CC2c2cccs2)CC1 (configuration not stated)	-6	34
O=C(Nc1ccccc1)c1cccc(I)c1	2	-10
CCN(CC)c1ccc(C=Nc2ccc(C)cc2)cc1	-4	-4
Cn1nc([N+](=O)[O-])nc1Sc1nc2ccccc2n1C	-5	-3
NC(=O)c1ccccc1NC(=O)c1ccccc1[N+](=O)[O-]	-4	2
Cc1nn(-c2nc3ccccc3s2)c2c1C(c1ccccc1)CC(=O)N2 (configuration not stated)	1	-4
O=C(NCCNc1ccc([N+](=O)[O-])cn1)c1ccco1	-12	1
OCCCn1c(-c2ccc(F)cc2)csc1=Nc1ccc(Cl)cc1	-4	87*
COc1ccccc1-n1c(CSc2ccccc2[N+](=O)[O-])n[nH]c1=S	1	/
SMILES	Pf apPOL block	mHTT-CaM PPI inh
Cc1cc(=O)[nH]c(SCC(=O)Nc2cc(C(F)(F)F)ccc2Cl)n1	-1	-4
Cn1nc(-c2nc(-c3ccccc3F)no2)c2c1CCN(C(=O)C1CCCO1)C2 (configuration not stated)	-2	0
Fc1ccc(C2=NCCC(c3ccccc3)O2)cc1 (configuration not stated)	-10	51*
O=C(O)c1cc([N+](=O)[O-])c(NC(CS(=O)(=O)Cc2cccc(F)c2)C(=O)O)c([N+](=O)[O-])c1 (configuration not stated)	-2	-29
Cc1ccc(NC(=O)N2CCOc3ccc(Cl)cc32)cc1F	-4	-23
Oc1c(C=NCc2ccccc2)[nH]c2ccc(Br)c(Cl)c12	8	36
COc1cc(/C=C2\C(=O)ON=C2C)cc(Br)c1OCc1ccccc1F	-4	64*
COc1ccc(NC(=O)c2cncc(Br)c2)cc1Cl	6	0
S=c1[nH]nc(C2CCCCC2)n1/N=C\c1ccco1	/	i
Cc1onc(-c2ccccc2Cl)c1C(=O)Nc1nnc(-c2cccs2)o1	-146	82*
NS(=O)(=O)c1cc2c3c(c1)C1C=CCC1C(c1ccc([N+](=O)[O-])cc1)N3CC1CC=CC21 (configuration not stated)	-8	63*
COc1ccc(-n2nc(C(=O)Nc3c(F)cccc3F)c3ccccc3c2=O)cc1	-5	0
CCOc1cc(C=O)c(Br)cc1OCc1ccccc1	6	-5
O[C@H]1CN(CC2CCCCC2)[C@@H](c2ccc(Cl)cc2)C[C@@H]1n1cc(C2CC2)nn1	-4	54*
COc1cc(C(=O)N2C(=S)C(c3ccccc3)=NC23CCCCC3)cc(OC)c1OC	-3	4
